# GPR151 ag – human GPR151 activation; activation, % at 11.2 µM; PathHunter beta-arrestin GPR151 cells, luminescence; Q8TDV0; actives 1% (n = 650,000); in the data active means activation above about 4.9%;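 further: 0% = median of compound wells and 100% = cells with positive control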
# FBW7 act – human FBW7 E3 ligase activation, primary screen; Q969H0; AlphaScreen FBW7–phospho-cyclin E peptide binding, activator screen; normalized activity (activation), % at 26.1 µM; actives 0.13% (n = 650,000); AID 1259310; in the data active means normalized activity above about 1.9%;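 further: purified mutant Fbw7 with reduced substrate affinity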
# MITF primary – blocks human microphthalmia-associated transcription factor. inhibition, % at 2.6 µM. AlphaScreen MITF homodimerization, bead proximity signal. AID 1259374. actives 0.91% (n = 650,000). O75030; in the data active means inhibition above about 50%;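 further: 0% = vehicle wells with protein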
# Target sequence (O75030 whole entry, looked up): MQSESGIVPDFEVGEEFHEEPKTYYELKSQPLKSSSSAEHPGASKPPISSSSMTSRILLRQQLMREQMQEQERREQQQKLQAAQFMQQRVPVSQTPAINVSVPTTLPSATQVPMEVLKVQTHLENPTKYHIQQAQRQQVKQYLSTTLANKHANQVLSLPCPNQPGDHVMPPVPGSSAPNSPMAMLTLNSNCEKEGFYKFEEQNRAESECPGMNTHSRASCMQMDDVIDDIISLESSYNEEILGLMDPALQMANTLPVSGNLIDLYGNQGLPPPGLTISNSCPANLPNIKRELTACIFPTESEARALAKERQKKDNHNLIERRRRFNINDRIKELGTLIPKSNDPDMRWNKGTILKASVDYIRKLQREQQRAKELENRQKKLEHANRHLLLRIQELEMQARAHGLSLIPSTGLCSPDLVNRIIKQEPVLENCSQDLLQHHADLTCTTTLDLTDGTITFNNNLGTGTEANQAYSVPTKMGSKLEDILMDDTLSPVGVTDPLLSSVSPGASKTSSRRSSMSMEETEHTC
# TEAD-YAP inh – TEAD-YAP interaction inhibition; HEK-TIYL cells, TEAD-Gal4/YAP UAS-luciferase luminescence; inhibition, % at 9.12 µM; actives 1.4% (n = 640,000); in the data active means inhibition above about 32%;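 further: 0% = median of test compound wells and 100% = reference inhibitor wells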
# Starred values were filed as active, the others as inactive. A selection: hits, their analogues and other compounds. The true share with any hit is near 3.5%.
SMILES,GPR151 ag,FBW7 act,MITF primary,TEAD-YAP inh
OCCC1CN(Cc2cc(Cl)ccc2O)CCN1C1CCCCC1 (stereo not given),-2,0,12,-4
O=C(c1ccc2c(c1)OCCO2)N1CCc2nnc(Cc3ccccc3)n2CC1,0,0,-6,4
COc1ccccc1CNS(=O)(=O)c1cc(C(=O)Nc2ccc(Br)cc2)ccc1F,3,0,1,33*
O=S(=O)(c1ccc2c(c1)C(=NO)c1cc(S(=O)(=O)N3CCOCC3)ccc1-2)N1CCOCC1,0,0,-7,16
COc1ccc(/C(C)=N/NC(=O)c2cccc(F)c2)cc1OC,-1,0,-9,-12
Cc1cc(/C=C2\C(=O)NC(=O)N(Cc3ccco3)C2=O)c(C)n1C1CC1,-2,-1,62*,-4
COc1ccc(C(=O)c2ccc(Br)c([N+](=O)[O-])c2)cc1,0,0,35,64*
O=C1N[C@@H](Cc2ccc(Cl)cc2)C(=O)N2C[C@@H](NCc3ccc(F)c(F)c3)C[C@@H]12,-1,0,-7,-3
Fc1ccc(Nc2c3c(nc4ncnn24)CCC3)cc1,3,0,4,-14
Cc1[nH]c2ccc(CNC(=O)Cn3c(C)nc4ccccc43)cc2c1C,0,0,13,50*
CN(C)CCNC(=O)c1ccc(-c2cnc3c(Nc4ccc5[nH]ccc5c4)nccn23)cc1,-1,0,-41,39*
O=C(NCCCCCCNC(=O)NCc1ccccn1)NCc1ccccn1,2,0,-5,26
CN1CCN(c2ccc([N+](=O)[O-])cc2C(=O)c2ccc(Br)cc2)CC1,0,0,9,52*
COc1cc(-c2[nH]nc3c2C(c2cccc(OC(=O)c4ccco4)c2)C(C#N)=C(N)O3)cc(OC)c1OC (stereo not given),0,0,-10,11
O=C(NC(c1ccccc1)c1ccccc1)c1ccccc1Br,0,0,13,-1
COc1cccc(/C=N/Nc2ncnc(N)c2[N+](=O)[O-])c1OC,-6,0,18,46*
COc1ccc(-c2nc(C(N)=O)c3[nH]c(=O)n(-c4ccc(F)cc4)c3n2)cc1O,1,1,16,54*
Cc1[nH]c(=O)[nH]c(=O)c1NC(=O)c1sc2nc3ccc(C(C)C)cc3cc2c1N,1,0,-2,79*
COc1ccc(OC)c(S(=O)(=O)N2CCC(C(=O)N3CCCCC3)CC2)c1,1,0,-6,-1
Cc1cc(OCCN2CC(C)CC(C)C2)ccc1[N+](=O)[O-] (stereo not given),-1,0,15,1
COc1ccc(-c2nc(N)n(C(=O)c3ccccc3OC)n2)cc1,1,0,9,40*
COc1ccc(S(=O)(=O)Nc2cc3c4c(oc3c3ccccc23)CCCC4=O)cc1,1,0,13,56*
O=C(N/N=C\c1ccccc1[N+](=O)[O-])c1n[nH]c2c1CCCC2,-8,0,23,54*
C=CC(=O)Oc1ccc(N2Cc3ccccc3C2=O)cc1,-4,0,0,14
CC(C)NC(=S)N/N=C/c1cccc(C(F)(F)F)c1,0,0,-3,3
SMILES,GPR151 ag,FBW7 act,MITF primary,TEAD-YAP inh
CC1CCC(C(=O)NC(Cc2c[nH]c3ccccc23)C(=O)Nc2cccnc2)CC1 (stereo not given),0,0,9,58*
COc1cccc(N2CC(NC(=O)N3CCC(O)CC3)CC2=O)c1 (stereo not given),2,0,17,9
O=C1Nc2cc(C(=O)N3CCCC3)ccc2Sc2ccccc21,1,0,3,2
COc1ccc(C2Oc3c(cc(Br)cc3OC)C=C2[N+](=O)[O-])cc1OC (stereo not given),-1,0,4,70*
COCCOCCCN1CCC2(CC1)NC(=O)Cc1ccccc12,-1,0,12,7
O=C(NC1CCCC1)c1ccc(N2CCC(NCCCn3ncc4ccccc43)CC2)cc1,-1,0,0,-3
COc1ccccc1NC(=O)Cn1c(C)cc(=O)c2cccc(OC)c21,0,0,-10,37*
COc1ccccc1C(=O)NCCn1cc(SCC(=O)Nc2ccc(C)cc2)c2ccccc21,0,0,-2,1
C[C@@H]1O[C@@H](OC[C@H]2OC(Oc3c(-c4ccc(O)c(O)c4)oc4cc(O)cc(O)c4c3=O)[C@H](O)[C@@H](O)[C@@H]2O)[C@H](O)[C@H](O)[C@H]1O (stereo not given in full),0,0,82*,7
CCCN1C(=O)c2ccc(C(=O)Nc3ccc(Br)cc3C(=O)O)cc2C1=O,0,0,-2,-5
Cc1ccc(N=C(NN)c2ccc3ccccc3n2)cc1,-1,0,37,92*
O=C(CCCSc1ccc(Cl)cc1)Nc1nc(-c2ccccn2)cs1,0,-1,12,39*
CC(=O)Nc1ccc(/C(C)=N/NC(=O)CSc2nc(C)cc(C)n2)cc1,-1,0,-8,-6
CN1/C(=C/c2cc[n+](C)cc2)Sc2ccccc21,2,0,-4,32
COc1ccc(C2=Nc3ccccc3N=C(c3cc(OC)ccc3O)C2)cc1,-1,0,17,-27
O=C(CN1C(=O)/C(=C\c2ccccc2Br)Oc2ccccc21)NC1CCCC1,0,0,8,57*
O=C(O)CCN1C(=O)CSC1=S,1,0,6,10
O=C(N/N=C\c1ccccc1O)c1cnccn1,-1,-1,59*,-12
CC(C)OC(=O)CSC1=C(C#N)C(c2ccccc2)CC(=O)N1 (stereo not given),1,0,-7,62*
COc1ccc(CC2(CO)CCN(Cc3cccnc3)CC2)cc1,1,0,-5,6
O=C(Nc1ccccn1)c1ccc(-c2ccccc2)cc1,-3,0,3,75*
Cc1cc(-c2cnc(C)nc2C2CCCN(Cc3ccncc3)C2)on1 (stereo not given),0,0,36,-13
O=C(c1ccccc1)n1c(=S)nc2ccccn21,-2,0,14,40*
Cc1csc(NC(=O)CSc2nnc(-c3ccc([N+](=O)[O-])cc3)o2)n1,0,0,2,-26
CCn1c(=N)n(CC(=O)c2ccc(Br)cc2)c2ccccc21,-1,3.4*,-6,-28
SMILES,GPR151 ag,FBW7 act,MITF primary,TEAD-YAP inh
CCOC(=O)C1=C(C)NC(=S)NC1c1ccccc1OC (stereo not given),1,0,0,13
O=[N+]([O-])c1cccc(S(=O)(=O)N2CCc3ccccc32)c1,0,0,3,32*
CCCn1ncc(C)c1NC(=O)Cn1nc2n(C)c3ccccc3n2c1=O,0,0,8,1
COc1ccc(N(C)S(=O)(=O)c2cc(Br)cc3c2N(C(C)=O)CC3)c(OC)c1,-1,0,-8,56*
N#CC1=C(N)Oc2cc(N)ccc2C1c1ccc(Br)cc1 (stereo not given),-1,0,12,1
O=[N+]([O-])c1cc(-c2cnc3ccccc3n2)ccc1N1CCCCCC1,-1,1,15,71*
CCOC(=O)N1CCN(S(=O)(=O)c2cc(C(=O)Nc3ccc(Oc4ccccc4)cc3)ccc2F)CC1,-1,0,-1,22
N#Cc1cc(Nc2ccccc2Cl)c([N+](=O)[O-])cc1C#N,-1,0,4,74*
COc1cc(-c2cn[nH]c2)cc2c(=O)[nH]c(C(N)c3cccc(Cl)c3)nc12 (stereo not given),3,0,13,49*
O=C1OC(c2ccc(-c3ccccc3)cc2)=N/C1=C\c1cccc(F)c1,0,0,-3,-3

# Assay outcomes (PubChem)
